A selection: hits, their analogues and other compounds. The true share with any hit is near 1.3%.
PREPL inhibitor: human PREPL enzyme inhibition | recombinant PREPL, fluorescence polarization activity-based probe | Q4J6C6 | 0.68% of 320,000 active | inhibition, % at 5.96 µM | AID 2751; in the data active = inhibition above about 43%
Target sequence (Q4J6C6 whole entry, looked up): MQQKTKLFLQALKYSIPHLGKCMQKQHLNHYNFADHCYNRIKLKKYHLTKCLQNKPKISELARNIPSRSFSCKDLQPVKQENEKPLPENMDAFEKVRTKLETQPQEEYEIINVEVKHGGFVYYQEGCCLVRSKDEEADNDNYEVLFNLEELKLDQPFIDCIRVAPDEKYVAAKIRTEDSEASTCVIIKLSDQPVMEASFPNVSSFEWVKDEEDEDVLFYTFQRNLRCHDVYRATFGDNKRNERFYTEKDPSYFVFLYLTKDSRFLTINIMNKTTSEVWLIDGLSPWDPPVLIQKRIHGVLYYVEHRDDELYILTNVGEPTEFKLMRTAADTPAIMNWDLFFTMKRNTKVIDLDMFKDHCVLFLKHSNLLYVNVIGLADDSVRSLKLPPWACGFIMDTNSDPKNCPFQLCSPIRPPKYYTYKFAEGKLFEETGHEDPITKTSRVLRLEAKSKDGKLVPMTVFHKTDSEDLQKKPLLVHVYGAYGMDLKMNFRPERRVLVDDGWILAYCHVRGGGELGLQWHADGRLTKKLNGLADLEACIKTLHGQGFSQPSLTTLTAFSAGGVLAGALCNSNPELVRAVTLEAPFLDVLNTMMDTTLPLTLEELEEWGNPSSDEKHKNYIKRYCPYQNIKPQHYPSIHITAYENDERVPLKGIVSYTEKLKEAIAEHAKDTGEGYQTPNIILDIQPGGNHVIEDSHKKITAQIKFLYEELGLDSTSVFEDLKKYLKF
PME-1 inh: PME-1 (human) inhibition | Q9Y570 | inhibition, % at 5.9 µM | recombinant PME-1, FP-Rh probe fluorescence polarization | AID 2130 | 0.53% of 320,000 active;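 active = inhibition above the campaign mean of all compounds plus 3 SD, cut at about 26% in these data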;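 also: competitive labeling of PME-1 active site by serine hydrolase directed probe; inhibitors block probe labeling so polarization falls and inhibition rises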
LYPLA2 inh: counter-screen for PME1 inhibitors: inhibitors of human LYPLA2 | O95372 | recombinant LYPLA2, FP-Rh probe fluorescence polarization | inhibition, % at 5.9 µM | 0.38% of 320,000 active;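 active = inhibition above the screen-wide mean plus 3 SD, limit set per campaign, cut at about 26% in these data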
LYPLA1 inh: blocks human lysophospholipase 1, a PME1 counter-screen. 0.16% of 320,000 active. AID 2174. inhibition, % at 5.9 µM. recombinant LYPLA1, FP-Rh probe fluorescence polarization;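 active = inhibition above the mean of all tested compounds plus 3 SD, set per campaign, cut at about 14% in these data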;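 also: inhibitors block serine hydrolase probe labeling of LYPLA1 so polarization falls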
Fam108B counter: counter-screen for RBBP9 inhibitors: inhibitors of mouse Fam108B | recombinant Fam108B, FP-Rh probe fluorescence polarization | 0.33% of 300,000 active | inhibition, % at 9.51 µM;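 active = inhibition above the screen mean inhibition plus 3 SD, computed separately per campaign, cut at about 18% in these data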;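 also: inhibitors lower polarization as less probe binds the enzyme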
Fam108b inh conf: Fam108b (mouse) hydrolase inhibition, confirmation assay | 44% of 930 active | recombinant Fam108b, FP-Rh probe fluorescence polarization | shares compounds with Fam108B counter | inhibition, % at 9.51 µM;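 active = inhibition above a limit from the primary screen, the mean over all compounds plus 3 SD, cut at about 19% in these data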;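 also: inhibitors free the probe so polarization falls as inhibition rises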
Fam108b ABPP HTS: inhibits mouse Fam108b in gel-based ABPP; shares compounds with Fam108B counter; recombinant Fam108b, fluorophosphonate probe; inhibition, % at 20 µM; 44% of 260 active; AID 588649; in the data active = inhibition above about 40%
Numbers stand for hits; . = inactive; / = no result shown.

SMILES	PREPL inhibitor	PME-1 inh	LYPLA2 inh	LYPLA1 inh	Fam108B counter	Fam108b inh conf	others
Cc1ccc(S(=O)(=O)N=C2C=C(Sc3ncn[nH]3)C(=O)c3ccccc32)c(C)c1	/	/	/	/	/	/	Fam108b ABPP HTS=95.0
N#CCCN1CCN(Cn2c3ccccc3c3ccccc32)CC1	.	.	.	.	.	/
O=C(c1ccc2c(c1)OCO2)N1CCN(c2ccccc2)CC1	.	.	.	.	.	/
Cc1cccc(NC(=O)/C(C#N)=C/c2cccc([N+](=O)[O-])c2)n1	.	.	.	.	25	21
CC(=O)NC1=NN(C(C)=O)C(C)(c2ccco2)S1 (centres undefined)	.	.	.	.	22	.
Cc1ccc(/C=N/Nc2ccc(C(=O)O)cc2)o1	.	.	.	.	.	/
CCn1nc(C)c(CNC(=O)c2cc(COc3ccccc3SC)on2)c1C	.	.	.	.	.	/
On1onc2c3cc(-c4ccccc4)nc3ccc21	.	45.1	.	.	26.5	21.1
Cc1nn(-c2ccccc2)c(Cl)c1C=NNc1ccc(S(=O)(=O)Nc2ccccc2C(=O)O)cc1[N+](=O)[O-]	/	/	/	/	/	/	Fam108b ABPP HTS=.
Cc1cc2c(N=O)c(NO)ccc2[nH]1	.	49	.	.	33	.
COc1ccc(C(=O)OC(C)C(=O)NC(C)CCc2ccccc2)cc1OC (centres undefined)	.	.	.	.	.	/
COc1cc(/C=N/NC(=O)c2cc[n+]([O-])cc2)ccc1O	.	.	.	.	.	/
COc1ccc(N2CCN(c3ccc(NC(=O)NN)cc3)CC2)cc1	.	.	.	.	.	/
C#CCOCCOCCOCCNc1nc(N2CCN(C(=O)[C@H](Cc3cc4ccccc4[nH]3)n3cc(C(N)CC(C)C)nn3)CC2)nc(N2CCN(C(=O)[C@H](CCC(=O)O)n3cc(C(N)[C@H](C)CC)nn3)CC2)n1 (some centres undefined)	.	.	.	.	.	/
O=Nc1c(O)[nH]c2ccc(F)cc12	.	.	.	.	.	/
CCN(CC(=O)Nc1c(C(=O)OC)[nH]c2ccc(Cl)cc12)c1ccc2c(c1)OCO2	.	40	.	.	21	.
Cc1c(C(=O)OC/C(O)=C(\C#N)c2nc3ccccc3[nH]2)oc2ccccc12	.	32	.	.	.	/
CCc1ccc2c(CC(=O)NNC(=O)c3ccncc3)coc2c1	.	.	.	.	/	/
CCc1nnc(NC(=O)c2sc3nc4c(cc3c2N)CCCCC4)s1	.	28	.	.	.	/
COc1ccc(-c2csc3nc(-c4ccccc4F)oc(=O)c23)cc1	.	.	.	.	50	36	Fam108b ABPP HTS=60
O=C(N/N=C/c1ccc(O)cc1O)c1ccc(CN2C(=O)c3cccc4cccc2c34)cc1	.	.	.	.	38	28
Cc1ccc(C(=O)COC(=O)c2cccc(NC(=O)c3ccc([N+](=O)[O-])cc3[N+](=O)[O-])c2)cc1	.	31.8	.	.	.	/
O=C(COc1ccc(S(=O)(=O)N2CCOCC2)cc1)Nc1ccccc1Cl	.	.	.	.	.	/
Cc1ccc(C)c(S(=O)(=O)/N=C2\C=C(NS(=O)(=O)c3ccccc3)C(=O)c3ccccc32)c1	.	.	.	.	.	/
O=c1[nH]cnc2scc(-c3ccc(Br)cc3)c12	.	.	.	.	.	/
SMILES	PREPL inhibitor	PME-1 inh	LYPLA2 inh	LYPLA1 inh	Fam108B counter	Fam108b inh conf	others
COc1cc(CCC(C)=O)ccc1OC(=O)c1c(F)cccc1Cl	.	.	.	.	.	/
COc1cccc(C(=O)COc2cccc(NC(=O)c3cccc([N+](=O)[O-])c3)c2)c1	.	.	.	.	24	24
S=C(NCCOCCOCCNC(=S)Nc1ccccc1)Nc1ccccc1	.	.	.	.	.	/
COCCN(C(=O)COC(=O)C1(c2ccccc2)CC1)c1c(N)n(CC(C)C)c(=O)[nH]c1=O	.	.	.	.	.	/
O=C(Nc1ccc(S(=O)(=O)N2CCCC2)cc1)C1CC(=O)N(c2ccc(F)cc2)C1 (centres undefined)	.	.	.	.	.	/
COc1cccc(/C=N/Nc2ncnc3scc(-c4ccccc4)c23)c1O	.	.	.	.	23	.
O=[N+]([O-])c1cc(Cl)cc(C=NNC(=S)Nc2ccc(S(=O)(=O)N3CCOCC3)cc2)c1O	/	/	/	/	/	/	Fam108b ABPP HTS=.
CCC1CCCCN1CCCCOc1cccc(Cl)c1 (centres undefined)	.	.	.	.	.	/
O=S(=O)(c1ccc(NC(=S)N/N=C/c2ccc(O)c(O)c2)cc1)N1CCOCC1	.	.	.	.	.	/
C=CCOc1ccc(C2/C(=C(\O)c3ccc4c(c3)OCCO4)C(=O)C(=O)N2CCCN2CCOCC2)cc1 (centres undefined)	.	.	.	.	.	/
Cc1ccc(S(=O)(=O)Nc2csc(C)c2C(=O)O)cc1	.	.	.	.	47.4	.
O=[N+]([O-])c1cc(/C=N/O)ccc1Oc1cccc(Cl)c1	.	.	.	.	.	/
CC(=O)Nc1ccc(NC2=C/C(=N/S(=O)(=O)c3cccs3)c3ccccc3C2=O)cc1	.	.	.	.	40.9	39.9
Cc1ccc(S(=O)(=O)N(C)C)cc1NC(=O)c1cc(=O)c2ccccc2o1	.	.	.	.	21	33	Fam108b ABPP HTS=.
COc1ccc(S(=O)(=O)N2CCCCC2)cc1NS(=O)(=O)c1ccccc1	.	/	/	/	/	/
O=C1CN=C(Nc2ccccc2)N1Cc1cccs1	.	.	.	.	.	/
CC(C)CC(=O)NC(=S)Nc1cc(C(F)(F)F)ccc1N1CCOCC1	.	.	.	.	.	/
CCN(CC)S(=O)(=O)c1ccc(N/N=C/c2ccc(O)cc2O)nc1	.	48.1	.	.	21.6	.
Cc1ccc(NC(=O)CN2C(=O)S/C(=C\c3cc(C)n(C)c3C)C2=O)cc1	.	.	.	.	.	/
Cc1cc2cc(CNC(=O)c3cc4ccccc4o3)ccc2n1C	65	.	.	.	.	/
CCOc1cc(C(c2c(C)[nH][nH]c2=O)c2c(C)[nH][nH]c2=O)ccc1OC(=O)c1cccc([N+](=O)[O-])c1	86	.	.	.	.	/
CSc1nn2c(C(F)(F)F)cc(C(F)(F)F)nc2c1C(N)=O	.	.	.	.	.	/
CCOC(=O)Cc1csc(NC(=O)c2sc3nc4c(C)cc(C)cc4cc3c2N)n1	.	85.9	.	.	23.2	.
Cc1cccc2c(N=Nc3ccc(S(=O)(=O)Nc4ccc(Cl)cc4)cc3[N+](=O)[O-])c(O)[nH]c12	.	.	.	.	20	.
O=C(O)CC(C(=O)O)N1C(=O)/C(=C/c2ccc(-c3nc4ccccc4s3)o2)SC1=S (centres undefined)	.	.	.	.	32	.
O=C1N(Cc2cccnc2)C[C@@H]2C[C@@H](c3ccc(C(F)(F)F)cc3)N3CCC[C@@]123	.	.	.	.	.	/
O=c1cnnc(NCc2ccccc2)[nH]1	.	.	.	.	22.3	.
COc1cc(C(=O)N2CCN(C(=O)c3cc(-c4ccccc4)n[nH]3)CC2)cc(OC)c1OC	.	.	.	.	.	/
Oc1ccc(N=Cc2ccc(OCc3ccccc3)cc2)cc1	.	27	.	.	20	.

Compound activity from PubChem BioAssay.
